Shown are actives, neighbours in structure and some others; about 0.45% of the full set was active somewhere.
CXXC DNA block: MLL CXXC-DNA interaction inhibition; Q03164; MLL-CXXC / FITC-HOXA9 DNA fluorescence polarization; Potency, µM (doses to about 115 µM), inactives show at the highest dose activity change, negative = inhibition, most hits filed as inhibitors; 0.037% of 290,000 active; AID 2662; active = well fitted inhibition curve with a large enough effect in the polarisation, with a control signal flat, not every such curve was filed as active; inconclusive = small, poorly fitted or top-dose-only effect, or effect the other way, or a change in a side signal; inactive = no such curve, though single readings can be large or run the other way; the % refers to the polarisation; note: potency is the fitted concentration of half-maximal effect
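Purified MLL-CXXC (added from a 7 uM solution) was preincubated 5 min at ambient with pinned compounds in 50 mM Tris-HCl pH 7.5, 50 mM NaCl, 1 mM DTT, 0.05% BSA. Fluorescein-labeled HOX-A9 DNA (50 nM solution) followed, 30 min, then polarization read.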
Menin-MLL TR inh: menin-MLL binding inhibition, Texas Red mutant peptide; O00255; 0.23% of 270,000 active; Potency, µM (titrated, usually from 61.6 µM), without a hit: at the top dose FP activity change, negative = inhibition, actives largely listed as inhibitors; Menin + Texas Red MLL mutant peptide, fluorescence polarization; active = well fitted inhibition curve with a large enough effect in the polarisation, with a control signal flat, not every such curve was filed as active; inconclusive = small, poorly fitted or top-dose-only effect, or effect the other way, or a change in a side signal; inactive = no such curve, though single readings can be large or run the other way; the % refers to the polarisation; note: potency is the fitted concentration of half-maximal effect; % of control where 0% means no effect
Target sequence (O00255 whole entry, looked up): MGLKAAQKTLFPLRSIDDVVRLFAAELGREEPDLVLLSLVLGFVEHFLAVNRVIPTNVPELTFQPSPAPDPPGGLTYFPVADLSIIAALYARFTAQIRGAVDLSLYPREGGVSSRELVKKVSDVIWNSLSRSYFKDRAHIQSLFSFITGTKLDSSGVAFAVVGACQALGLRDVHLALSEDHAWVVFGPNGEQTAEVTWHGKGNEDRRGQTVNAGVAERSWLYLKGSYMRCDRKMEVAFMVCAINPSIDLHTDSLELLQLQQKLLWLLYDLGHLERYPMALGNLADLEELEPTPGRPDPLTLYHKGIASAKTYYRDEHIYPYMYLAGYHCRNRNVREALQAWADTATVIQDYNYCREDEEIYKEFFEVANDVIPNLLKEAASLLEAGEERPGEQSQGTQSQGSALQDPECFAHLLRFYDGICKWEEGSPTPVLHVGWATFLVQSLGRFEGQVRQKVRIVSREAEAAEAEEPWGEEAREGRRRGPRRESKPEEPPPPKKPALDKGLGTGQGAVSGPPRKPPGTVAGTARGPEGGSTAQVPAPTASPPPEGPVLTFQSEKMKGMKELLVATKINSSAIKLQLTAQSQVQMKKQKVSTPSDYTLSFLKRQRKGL
Menin MLL FP FL: displaces fluorescein MLL peptide from human menin. Fluorescence polarization, fluorescein-MLL peptide displacement from menin. FP activity change, % at 61.4 µM. 290,000 tested, under 10 active. AID 1766; active = well fitted curve in the direction sought with a large enough effect in the polarisation, not every such curve was filed as active; inconclusive = small, poorly fitted or top-dose-only effect, or effect the other way, or a change in a side signal; inactive = no such curve, though single readings can be large or run the other way; the % refers to the polarisation; note: % of control where 0% means no effect
GAA inh: blocks human lysosomal alpha-glucosidase; Potency, µM (titrated, usually from 76.9 µM), without a hit: at the top dose activity change, negative = inhibition, most hits filed as inhibitors; P10253; purified human GAA, 4-MU-alpha-glucoside fluorescence; AID 1466; 0.005% of 200,000 active;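 note: potency is the fitted concentration of half-maximal effect; plate controls were uninhibited enzyme wells for no effect and no-enzyme background for full effect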
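AC50 values come from Hill fits of compound titrations (up to 77 uM) against 4 nM human enzyme. Substrate 4-methylumbelliferyl-alpha-D-pyranoside at 400 uM, pH 5.0 citrate buffer, 20 min room temperature; fluorescence Ex 365/Em 440 after alkaline stop.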
aGlu spleen mod: lysosomal alpha-glucosidase (human) modulation; 0.006% of 240,000 active; Potency, µM (doses to about 79.9 µM), without a hit: at the highest dose activity change, negative = inhibition, usual class: inhibitors; human spleen homogenate, 4-MU-alpha-glucoside fluorescence; P10253; AID 2112;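 note: potency is the fitted concentration of half-maximal effect; 0% = enzyme with vehicle and -100% = no enzyme basal signal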
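AC50 values come from Hill-equation fits of concentration-response data, normalized to no-enzyme and full-activity controls. Enzyme source: 1 ug human spleen homogenate; 1 mM fluorogenic 4-MU glucoside, pH 5.0 citrate buffer, 37 C, 40 min.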
GAA glycogen mod: alters human alpha-glucosidase cleavage of glycogen. recombinant GAA, glycogen substrate, Amplex Red glucose oxidase fluorescence. Potency, µM (highest dose often 76.4 µM), without a hit: at the top dose activity change, negative = inhibition, actives largely listed as inhibitors. 0.38% of 300,000 active. AID 2100;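 note: potency is the fitted concentration of half-maximal effect; 0% = full enzyme reaction and -100% = no-enzyme basal signal; the screen sought inhibitors and activators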
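qHTS, 1536-well; enzyme 4 nM final; cpd up to 77 uM; substrate bovine liver glycogen 30 ug; 50 mM citrate/phosphate pH 5.0, 0.01% Tween-20; 37 C, 40 min; Amplex Red detection 45 min RT; Hill fit → AC50.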
* = called active by the depositor; ? = inconclusive; nt = no result shown; [ ] = remark or other dose. Unless noted, calls come from the whole dose curve; as a rule, active = well fitted curve in the direction sought with a large enough effect; inconclusive = small, poorly fitted or top-dose-only effect, or another doubt; inactive = no such curve, though single readings can be large; an effect the other way counts as inactive or inconclusive.

SMILES	CXXC DNA block	Menin-MLL TR inh	Menin MLL FP FL	GAA inh	aGlu spleen mod	GAA glycogen mod
CC1=CC2=C(OC1N(C)C)c1cccc3cccc(c13)C2=O (stereo not given)	-7.4%	28.2µM*	?	-3.0%	-10.3%	-8.7%
Cc1ccc(S(=O)(=O)Nc2ccc(S(=O)(=O)NC(C)(C)C)cc2)cc1	-9.8%	10.1%	0.0	-11.7%	-14.9%	-7.5%
Cc1nnsc1C(=O)NNS(=O)(=O)c1ccccc1	-7.3%	17.2%	1.9	0.7%	-0.2%	28µM*
O=C1/C(=C/c2ccc(O)c(O)c2)Oc2cc(O)ccc21	?	nt	?	nt	-2.1%	22.4µM*
CCOc1ccc(Nc2nc(Cc3nnc(SCC(=O)NCC4CCCO4)n3C)cs2)cc1 (stereo not given)	-5.3%	0.4%	1.7	-2.9%	-8.2%	11.2µM*
O=c1oc2ccccc2c(N2CCN(c3ccccc3F)CC2)c1CN1CCCC1	nt	nt	nt	nt	nt	-0.8%[76.3 µM]
CCOC(=O)C1CCN(Cc2nnnn2CCc2ccccc2)CC1	-2.3%	0.7%	7.3	7.7%	1.2%	-1.1%
C=CC[C@@](C(C)=O)(C(=O)OC)C(NC(=O)OC(C)(C)C)c1ccccc1 (stereo not given in full)	nt	3.0%	-3.4	nt	0.9%	nt
CCN(C(=O)CN1CCN(c2ccc(O)cc2)CC1)c1c(N)n(Cc2ccccc2)c(=O)[nH]c1=O	2.6%	10.2%	4.2	-1.2%	3.1%	17.8µM*
COc1ccc(Br)cc1S(=O)(=O)NNC(=O)c1c(C)nc2ccccn12	-2.2%	-0.2%	-0.5	5.7%	2.0%	10µM*
Cc1c2cnn(CC(=O)NCc3ccc(F)cc3)c(=O)c2c(C)n1Cc1ccccc1F	nt	nt	nt	nt	nt	14.3%[76.3 µM]
COc1ccc(NC(=O)c2cc(=O)[nH]c3ccccc23)cc1	-3.1%	-13.6%	-10.2	nt	nt	3.1%
Cc1ccc(S(=O)(=O)Nc2cc(C)c(O)c(S(=O)(=O)c3ccc(C)cc3)c2)cc1	-12.2%	?	13.0	-10.3%	-3.0%	11.2µM*
CN1CCN(C(=O)Nc2cccc(Cl)c2)c2cccnc21	nt	nt	nt	nt	nt	4.47µM*
CCOc1ccc(OCC)c(S(=O)(=O)NNC(=O)c2c(C)nc3ccccn23)c1	4.3%	-0.4%	2.6	-2.7%	-8.2%	7.7%
CCOc1ccccc1CNc1ccc(O)cc1	-16.4%	28.2µM*	-3.6	-4.0%	4.2%	?
O=C(O)c1ccc(N=Cc2c(O)ccc3oc4c(c23)CCCC4)cc1	-4.6%	nt	5.2	nt	4.3%	-4.0%
CCCCc1ccc(-n2nc3ccc(NC(=O)c4cc5ccccc5o4)cc3n2)cc1	nt	nt	nt	nt	nt	17.6%[76.3 µM]
COc1ccccc1N(O)C1CC(=O)N(c2ccc(Br)cc2)C1=O (stereo not given)	-25.3%	?	-0.4	-0.7%	0.3%	8.91µM*
Oc1ccc(Br)cc1-c1nc2cnccn2c1NC1CCCC1	12.0%	?	?	0.4%	-5.5%	15.8µM*
CC1(C)CC(Nc2ccc(Nc3ccccc3)cc2)CC(C)(C)N1	-2.8%	20µM*	2.5	-10.5%	-3.8%	3.5%
Cc1cccc(N/C=C/C(=C(C#N)C#N)N(C)C)c1	5.4%	5.0%	5.0	-2.2%	-14.7%	1.2%
COc1cc(C(Nc2ccccn2)c2ccc3ccc(C)nc3c2O)cc(OC)c1O (stereo not given)	-6.4%	-15.0%	3.4	3.2%	0.6%	17.6µM*
CCCCC/C=C\C/C=C\C/C=C\CCCCC(=O)NC(C)C(=O)O (stereo not given)	nt	10.6%	-2.2	nt	8.6%	nt
O=C(CN1CCN(Cc2ccccc2)CC1)NC(=O)NC1CCCCC1	7.9%	6.1%	-0.6	-5.9%	-11.8%	7.0%
SMILES	CXXC DNA block	Menin-MLL TR inh	Menin MLL FP FL	GAA inh	aGlu spleen mod	GAA glycogen mod
CCN1C(=O)C2(c3ccccc31)c1c(oc3ccc(F)cc3c1=O)C(=O)N2CCCOC (stereo not given)	nt	nt	nt	nt	nt	-8.7%[76.3 µM]
N#Cc1ccc(-c2csc(NNC(=O)c3ccc(Br)cc3)n2)cc1	4.7%	?	-1.1	4.5%	-0.9%	?
CCOC(=O)C1CCN(C(=S)Nc2ccccc2)CC1	5.0%	-11.9%	-1.5	5.0%	7.7%	17.1%
COc1ccccc1N1C(=O)CC(Nc2ccc(N3CCOCC3)cc2)C1=O (stereo not given)	1.9%	3.3%	1.4	2.2%	3.3%	?
COc1ccccc1CNc1n[nH]c(NCc2ccccc2OC)n1	4.3%	0.3%	1.6	-10.7%	4.6%	24.9µM*
O=C(O)CC/C(=N/Nc1ncc(C(F)(F)F)cc1Cl)C(=O)O	14.5%	-8.6%	-5.1	-3.0%	-2.2%	17.8µM*
CCOc1ccc(N=C2NC(=O)S/C2=C\c2ccc(N(C)C)cc2)cc1	1.5%	31.6µM*	?	-3.8%	-0.4%	1.6%
Cc1c2cnn(CC(=O)Nc3c(F)c(F)cc(F)c3F)c(=O)c2c(C)n1Cc1ccccc1F	4.4%	12.6µM*	?	3.9%	1.7%	11.7%
CCn1cc(C(=O)NCCc2ccc(OC)c(OC)c2)c(=O)c2cc(S(=O)(=O)N3CCOCC3)ccc21	8.2%	15.8µM*	-0.2	nt	nt	-11.0%[76.3 µM]
COCCn1c(CCC(=O)Nc2ccc(OC)c(OC)c2)nc2cccnc21	nt	nt	nt	nt	nt	14.4%[76.3 µM]
O=C(O)c1cccc(N2C(=O)c3cc([N+](=O)[O-])cc4cc([N+](=O)[O-])cc(c34)C2=O)c1	31.6µM*	?	11.5	nt	nt	-4.1%[76.3 µM]
COc1ccccc1CNc1ccc(CNc2ncn[nH]2)cc1	19.1%	14.9%	4.5	7.2%	-5.0%	-14.1%
Oc1ccc(Br)cc1-c1nc2cnccn2c1NC1CCCCC1	-25.7%	nt	8.2	-23.1%	-2.2%	?
CCOc1cc2c3c(c1)C1(Nc4ccccc4S1)C(=O)N3C(C)(C)CC2C (stereo not given)	5.5%	-5.7%	-1.4	-6.6%	-0.6%	35.5µM*
C=CCNC(=S)NN=C1CCCCCCC1	-4.4%	-3.5%	1.4	10.1%	-7.4%	35.5µM*

Compound activity: PubChem BioAssay, National Center for Advancing Translational Sciences (NCATS)
